esBAF inh = blocks esBAF chromatin remodeling in mouse ES cells. Bmi1-luciferase knock-in reporter, 24 h; 100% = twice the neutral-well signal. reporter increase, % at 12.5 µM. actives 2% (n = 350,000). AID 602393; in the data active means activation above about 40%; inconclusive means no clear call, values can overlap the other calls;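 further: 0% = median of the plate's neutral control wells and 100% = double that signal; a rise in the Bmi1 reporter signal indicates esBAF inhibition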
HSF1 inh = HSF1 inhibition; NIH3T3-HGL HSE-luciferase, MG132-induced, luminescence 8 h; active compounds read low; activity change, negative = inhibition, % at 7.5 µM (by protocol); actives 0.77% (n = 300,000); AID 2098;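 active means more than half of replicate wells show activity change below -50%, luminescence cut by over half; inconclusive means some wells, but at most half, below -50%; inactive means no replicate well below -50%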;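 further: luciferase reports HSF-1 transcriptional activity via heat shock element; 0% = median of DMSO wells and -100% = zero luminescence signal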
HSF1 activator = increases HSF-1 driven luciferase reporter signal; actives 1.7% (n = 300,000); NIH3T3-HGL HSF-1 luciferase reporter, MG132, 8 h; 100% = twice DMSO control signal; AID 504408; activation, % at 9 µM;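 active means mean replicate activation of at least 50% with a set share of replicates each reaching 50%; inconclusive means only one of those two conditions met; inactive means mean below 50% and too few replicates reaching it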;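 further: 0% = median of the neutral control wells and 100% = twice that signal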
Vif inh = inhibitors of HIV Vif. HEK293T cells, Vif self-association by quenched fluorescence, imaging, 24 h. inhibition, % at 7.49 µM. actives 0.35% (n = 340,000); in the data active means inhibition above about 50%, passing the limit was not always enough; inconclusive means no clear call, values can overlap the other calls; inactive means below about 31%
* hit, by the source's call; ? = inconclusive; . = not tested or not shown. Shown are actives, neighbours in structure and some others; about 3.4% of the full set was active somewhere.

SMILES	esBAF inh	HSF1 inh	HSF1 activator	Vif inh
O=C(/C=C/c1ccc(Cl)c([N+](=O)[O-])c1)Nc1cccnc1	53*	13	26	11
COc1ccccc1C(=O)NCC(=O)N/N=C/c1ccncc1	.	7	10	14
O=C(COc1cccc(NC(=O)c2ccco2)c1)c1ccccc1	50*	18	42	-1
Cc1cc(NC(=O)c2cc(C3CC3)on2)no1	49*	9	12	5
Cc1ccc(NC(=O)CSc2ncccc2C(=O)Oc2cccc([N+](=O)[O-])c2)cc1Cl	.	32	82*	3
CCCCSc1nnc(-c2ccccc2N)c(=O)[nH]1	97*	9	21	-7
CCS(=O)(=O)N1CCN(C(=O)c2ccc(-c3ccccc3)cc2)CC1	4	-7	2	.
CO[C@H]1CN(C)C(=O)c2cc(NC(=O)Nc3cc(F)ccc3F)ccc2OC[C@@H](C)N(C(=O)c2ccccn2)C[C@@H]1C	-3	.	.	.
Cc1noc(C)c1NC(=O)N(C)C[C@@H]1Oc2ccc(NC(=O)Nc3ccccc3)cc2C(=O)N([C@@H](C)CO)C[C@H]1C	-6	.	.	.
C[C@@H]1CN([C@@H](C)CO)C(=O)c2cccc(NS(=O)(=O)c3ccccc3)c2O[C@H]1CN(C)Cc1ccncc1	-4	.	.	.
COc1ccc2c(c1)CC/C2=N\OC(=O)c1cccc(C)c1	.	27	65*	0
C[C@H]1CN([C@@H](C)CO)C(=O)c2cccc(NC(=O)c3ccncc3)c2O[C@H]1CN(C)C(=O)Nc1cccc2ccccc12	0	.	.	.
CC1CCN(C(c2ccc(N(C)C)cc2)c2nnnn2Cc2ccccc2)CC1 (centres undefined)	-1	48	66*	2
Cc1ccc2cccc(NC(=O)C(F)(F)F)c2n1	10	143	215*	-8
Cc1ccc(S(=O)(=O)Nc2ccc3c(c2)C(=O)N([C@H](C)CO)C[C@H](C)[C@H](CN(C)C(=O)Nc2ccccc2)OCCCC[C@H](C)O3)cc1	5	.	.	.
O=C(c1ccccn1)N1CC[C@@H]2[C@@H](CO)Nc3ccc(-c4ccc(F)cc4)cc3[C@@H]21	10	.	.	.
Cn1cc(C(=O)N/N=C/c2ccc(Br)c([N+](=O)[O-])c2)c2ccccc21	.	23	55*	5
Cc1nc(CNS(=O)(=O)c2ccc(Br)cc2)cs1	-12	-6	-18	.
CCC(=O)Nc1cccc(NC(=S)NC(=O)c2ccccc2Cl)c1	.	13	6	-6
O=C1NC(c2ccccn2)Nc2sc3c(c21)CCC3 (centres undefined)	66*	2	28	-3
COc1ccc(CCNC(=O)COC(=O)/C=C/c2ccc3c(c2)OCO3)cc1	47*	.	.	?
Cc1coc(NC(=O)CSc2nc(-c3ccc(Cl)cc3)cc(C(F)(F)F)c2C#N)n1	-1	-69*	-76	-3
O=C(NCC[C@H]1CC[C@H](NS(=O)(=O)c2cccc(F)c2)[C@@H](CO)O1)C1CCC1	-10	.	.	.
O=C(N/N=C\c1ccc(Br)o1)C1COc2ccccc2O1 (centres undefined)	.	0	-6	-4
COc1cc(/C=C/c2noc(-c3ccccc3O)n2)ccc1OC(C)=O	19	15	54*	-2
SMILES	esBAF inh	HSF1 inh	HSF1 activator	Vif inh
COc1ccc2o/c(=N/NC(=O)c3cccs3)c(C(N)=O)cc2c1	.	5	56*	-3
CC1Cc2ccccc2N1C(=O)CO/N=C/c1ccc(OC(F)F)cc1 (centres undefined)	.	-88*	-90	-1
CC(CN1CCOCC1)OC(=O)C(c1ccccc1)c1ccccc1 (centres undefined)	-1	-63*	-73	1
O=S(=O)(c1ccccc1F)N1CCCCN2[C@H](C1)[C@H](c1ccc(-c3cncnc3)cc1)[C@@H]2CO	6	.	.	.
CC(=O)Nc1ccc2c(c1)C(=O)N(C)[C@@H]1CC[C@H](CC(=O)Nc3cn(C)nc3C)O[C@@H]1CO2	1	.	.	.
c1ccc2c(c1)oc1c(N3CCOCC3)ncnc12	.	-3	7	-4
COc1ccc(NC(=O)Nc2cccc3c2O[C@@H](CN(C)C(=O)Nc2cccc4ccccc24)[C@H](C)CN([C@@H](C)CO)C3=O)cc1	38	.	.	.
COC(=O)c1ccc(N2CCN(CC(=O)c3ccc(-c4ccccc4)cc3)CC2)c([N+](=O)[O-])c1	48*	-26	-26	-4
O=C(NCc1ccccn1)Nc1ccc2c(c1)OCO2	51*	11	22	2
CCCc1nc2c3ccccc3ccn2c1Cc1ccccc1	52*	.	.	.
O=C(C[C@@H]1C[C@H]2c3cc(NC(=O)CC4CC4)ccc3O[C@H]2[C@@H](CO)O1)NCc1ccccc1	9	.	.	.
CN1CCN(C(=O)C[C@H]2C[C@@H]3c4cc(NC(=O)C5CCOCC5)ccc4O[C@@H]3[C@H](CO)O2)CC1	3	.	.	.
S=C(N=Nc1ccccc1)NNc1ccccc1	63*	-6	-7	-2
CSc1nc(NCCOCCO)c2sc3nc(-c4ccco4)c4c(c3c2n1)CCC4	-63	3	0	-13
COc1ccc(NC(=O)N(C)C[C@H]2Oc3ccc(NC(=O)Nc4ccc(C(F)(F)F)cc4)cc3C(=O)N([C@@H](C)CO)C[C@@H]2C)cc1	-1	.	.	.
Cc1ccccc1-c1cnc2c(c1)C(=O)N([C@H](C)CO)C[C@H](C)[C@H](CN(C)C(=O)c1ccncc1)O2	-7	.	.	.
O=C(O)c1ccc(N/N=C/c2ccc3c(c2)OCO3)cc1	.	-71*	-76	-3
[O-]/[N+](=C\c1ccncc1)c1ccc(Br)cc1	.	78	117*	-3
COc1ccccc1/C=C/C=N/NC(=O)c1cccs1	.	22	61*	1
Clc1ccc(SCc2nc3ccccc3[nH]2)cc1	36	31	56*	-14
CC(=O)c1cccc(NC(=O)c2sc3nc4n(c(=O)c3c2C)CCCC4)c1	49*	11	14	-13
CSc1ncc(C(=O)O)c(C)n1	-8	-3	4	-11
CN(C)C(=O)[C@H]1[C@H](CO)[C@H]2Cn3c(ccc(C4=CCCC4)c3=O)[C@@H]1N2CC1CC1	3	.	.	.
CCCCN(CCCNC(=O)C1CCN(S(=O)(=O)CC)CC1)c1ccccc1	-4	35	64*	-4
Nc1nc(F)nc2c1ncn2[C@@H]1O[C@H](CO)[C@@H](O)[C@H]1O	-79	-56*	-62	-5
SMILES	esBAF inh	HSF1 inh	HSF1 activator	Vif inh
O=C(c1cccs1)N1CCN(C(=O)c2cn(-c3ccccc3)nc2-c2ccccc2)CC1	54*	.	.	-20
CCOc1ccc(Nc2nc3c(C)cccc3cc2C#N)cc1	-1	-3	9	82*
COc1cccc(OC)c1C(=O)Nc1cccc(-c2ccc(N3CCOCC3)nn2)c1	4	17	47	8
CN(C)C(=O)N1CCC(C(=O)NCc2ccc(F)cc2Cl)CC1	-7	-69*	-73	15
COc1ccc(NC(=O)c2sccc2C)cn1	35	36	70*	-1
CCOC(=O)N1CCN(C(=O)c2cc(OC)cc(OC)c2)CC1	9	-10	-4	34
C[C@@H]1CN([C@H](C)CO)C(=O)c2cccc(NC(=O)C3CC3)c2O[C@H]1CN(C)Cc1ccncc1	0	.	.	.

High-throughput results as filed in PubChem.
